The values below come from the supplement of paper PMC12632987.

The chains are these.
B1: GBRAP_52_6036 (protein)
chain: SRERMRRLAQEIVDLAKAGDLEGARALAREAVETLSEEELRLLGEELARLAREAAPEDLDAIMEVAFILADALVEGGYDEVLADDLLARVAAAAVENLQA
B2: GBRAP_52_6031 (protein)
chain: SRERMRALARELIDLVLAGRDDEARALAEELVATLSEEELRLLGEELARLTREAAPEDLDAYMRAAEIVADALEAAGYDEVLADDLLARVAAAAVENLAR
B3: GBRAP_196_5416 (protein)
chain: KYLEEIKELEKESEEEVKDIELSDWTIVVNFTPENLEEEAEKTAEIAKDLGNPEIVIVHDGTLEEMLEALKLLREKLKEKGVVSKISVDSRAREEAEEKA
B4: GBRAP_84_7000 (protein)
chain: MREEEIEKLVDYLAENSSLELLKKLYVYLLLKNDNKGATRLLSYLLEKDPEAAAEALDKATEAALEEKEEEVKKELLELAKKEGEEIYKKVKKLIELLEE
B5: GBRAP_160_4655 (protein)
chain: SAELEELLEKIREIFEEALEMMKGETHEQRVAIARVMKGDVILLLEESPSVSDETVDEVDEVMDELVETIEENPDWTDEEIEEKIDEALEEIEEILEEDF
B6: GBRAP_11_2732 (protein)
chain: KKEKLEEIRELAERLAELLQRLIEEGPEDEELRREAEEQLRKLEELVKEYGDEDLKKLVEIIREEWERAQEDPETAVEHLRNALAAARVLAGQVLLEIEE
B7: GBRAP_128_3559 (protein)
chain: SVEERVEKAKELLEKIKNSDVEEARKYAEELAKLLEEADEESLEAIVETILERLPELSVEHLDVLADVFRERIPEADPRTAEALAEIQVEALNEAEEKEE
B8: GBRAP_128_3586 (protein)
chain: SVEAVRAETRALMAAMKTADDATAKALATELAARFTTLSLEEAEAAAEVIEEELPGLSAEHLDILADALRAALPAMTPEKAELAADVLVAALNEAEEKDE
B9: GBRAP_166_4874 (protein)
chain: GLEELLEKARKEIRELLKKASEADDEERVELYIEIGEIIEELREAGAPKEAILELVREALKEAKELGLDVRLLAGIIINVTDFDEEEIDELDKIVEEVLK
B10: GBRAP_11_2667 (protein)
chain: KKEVYKKAAELAKELAKTVKKLIEEGIDNEELIKKAEELLKELKELAKKELDKASQKEVEVLEEIWKEAKEDKENSLKYWELLLAGARVLEGNFLLEYDE
B11: GBRAP_160_4272 (protein)
chain: SPEREELIEDIEEDREEILELVDKISPEEVRNFAVTSLGSHLLEAIDLGLVTDEQEDELMEIVDELEKELKEAENASKEEIKKIITEHYDKAIEILKKAK
B12: GBRAP_166_4873 (protein)
chain: HMEELLKKAEKEIEKLLKEASEADEEEQVELYIEIGEIIEELKEAGASLEDILELIERTLKEAKKLGLDVKKLAGIIINVTDFNEEEIDKIDEIVEKVLK
B13: GBRAP_14_3780 (protein)
chain: MEKIEEIIREKAEEIIELLTEIAPEKAEEITEIVEEVVERTIARIKETGNAEEAAEEGRDELLARIAELTADLPAETRARMLAVVAVEFGQAILEIEELL
B14: GBRAP_125_2986 (protein)
chain: EEEELLEDLREIFKALGLSEEDAEEAVKLAREFSLKQTLYALMAALGAEEVADAVAKLTEEQAKEVVKEASEYIKKNPNITPEEVVELLLELAKKQLAKA
B15: GBRAP_78_6666 (protein)
chain: ELEKIIDETLELLTEVIRASKSLPPEVQEAVLDEAVEAATELEEIEEEGPNLEELEEAIKHLEKLLELLEKNKSPELEPLIEKLKKQIEKLKKAKEELEK
B16: GBRAP_95_7066 (protein)
chain: EEDREIAEDLIDTAEDLVEIGLYEQAARAAKAAVEVLKEIGETGELALRAAEVLVKVAEATGDEEAAEAAKEVLERIREAGGDEERIKELEKRLEEAKKK
B17: GBRAP_184_5265 (protein)
chain: KVLERTIKAENVEELIAKMEEVRKEALATGADVIILLEVEKLTKEMIDALFAQLKALRDAGYKGKITVGIDADLTEEMIDYVIKKADEAGVNVVLAISEE
B18: GBRAP_84_6999 (protein)
chain: STDEEIIELAKEIFDRVKGEAAVKILALVLLKVTGETATRILNYALERDPQVAYDALSLAYEVVSEDKEEELEEEARRLMAEESPEVRAKFERLLELMKA
B19: GBRAP_128_3320 (protein)
chain: MDEELLAEFKELAEAAKKADLPTLAKLTAEMVALIGQADAETREEMAEIFRKALEELDAEKLDVVADTLRAEMPKLDPEAARVVADLAVDALNLAEEKEE

In all, about 4,500 sequences were measured (“median log2 fold change of GCK-ALFA target abundance (FLAG IP / Myc IP barcode read proportion)”: median about 0.078, lowest 2% from about -0.6 on). This is one part of a sample in which the lowest values are shown more often than they occur.

In this experiment the target is GABARAP, O95166. Briefly: median log2 fold change of GCK-ALFA target abundance (FLAG IP / Myc IP barcode read proportion) (log2 ratio); each designed protein is fused to an ALFA-tag nanobody in HEK293 cells to bring the named protein to FLAG-tagged glucokinase (GCK); Myc marks an untargeted standard; higher = target protein stabilised (more abundant). As to conditions: target protein: 3xFLAG-MCP-GCK-ALFA reporter; HEK293 landing pad (RPLP). In outline: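 The readout is target abundance, the per-binder median log2 ratio of FLAG to Myc barcode read proportions. It came from HEK293 landing-pad cells carrying a recombined ALFA-nanobody-fused binder library, induced with 2 μg mL^−1 doxycycline and transfected with a plasmid for a FLAG-tagged target and a Myc-tagged standard. After 48 h, lysates were immunoprecipitated with anti-FLAG and anti-Myc, and circular RNA barcodes were reverse transcribed, amplified and sequenced. Each barcode needed a proportion of at least 10^−7 in both replicates and each binder at least 3 barcodes per replicate, a pseudocount of 10^−6 was added, and the replicates were pooled.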
Chain of GABARAP, O95166 (O95166 whole entry, the tested form may be a part): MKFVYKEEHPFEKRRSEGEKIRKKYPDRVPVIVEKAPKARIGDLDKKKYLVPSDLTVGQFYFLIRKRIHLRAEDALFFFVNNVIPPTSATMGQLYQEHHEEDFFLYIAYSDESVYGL
As for B1, the “median log2 fold change” value was -0.791.
To B2 belongs -0.202.
Take B3: the “median log2 fold change” value came out at 0.451.
The value for B4 was 0.0601.
To B5 belongs -0.612; to B6, 0.303; to B7, 0.095.
The value for B8 was 0.296; that for B9 was 0.0131; that for B10 was -0.102.
Turning to B11, the “median log2 fold change” value is 0.239.
To B12 belongs -0.298; to B13, -0.0168.
Regarding B14, the “median log2 fold change” value was -0.643.
On to B15, for which the “median log2 fold change” value worked out at 0.274.
The value for B16 was 0.142; that for B17 was -0.0191; that for B18 was -0.601.
On to B19, for which the “median log2 fold change” value worked out at 0.0824.
